This passage reports outcome, Potency and activation results from PubChem BioAssay (NCATS).

Test [1] can be described thus: Validation of Assay for Modulators of Lamin A Splicing (AID 1459; active = well fitted curve in the direction sought with a large enough effect in the signal ratio; the % refers to the signal ratio;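 note: cells exposed to compound for two days before reading; 0% is about no effect; ratio rise marks activators and ratio drop marks inhibitors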). In short, it runs like this: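 HeLa S3 lamin A-EGFP/DsRed2 stable clone, 600 cells/well, Opti-MEM 2% FBS; compounds by pin tool; 48 hrs, 37 °C/5% CO2; Acumen 488 nm scan, objects 10-100 um; GFP/RFP intensity ratio.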
In test [2] the target is DNA repair nuclease/redox regulator APEX1 (Homo sapiens) (UniProt P27695). As to the kind of experiment: qHTS Validation Assay for Inhibitors of the Human Apurinic/apyrimidinic Endonuclease 1 (APE1) (AID 1705;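 note: TAMRA fluorescence gain over two minutes as APE1 cuts a quenched THF abasic duplex; series mostly up to about 57 µM; % is set by controls: 0 for no effect and ±100 for the full control effect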). Put shortly: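 qHTS, 1536-well. APE1 + cpd 15 min RT → 50 nM TAMRA/BHQ-2 THF-abasic dsDNA substrate → kinetic fluorescence, 3 reads/60 s; delta(read3−read1) = reaction progress. No-enzyme buffer = negative control.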
In general terms: In qHTS, concentration-response curves come from the screen itself.

A short description of test [3]: Counterscreen for APE1 Inhibitors: Fluorescent Dye Displacement Validation Assay (AID 1707).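 Note: plate controls were ThO with dsDNA and no compound for no effect and ThO without dsDNA for full effect.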 Put shortly:
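ThO 250 nM + dsDNA 50 nM (THF abasic site, 5'-TAMRA), Tris-HCl pH7.5/50mM NaCl/2 mM MgCl2/0.01% Tween-20; compounds pin-transferred; ex 480/em 540 nm endpoint. Neutral = no compound; no-DNA ThO wells = negative control.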
In general terms: A counterscreen serves to expose hits that act by an unwanted route or on another target.

Test [4] can be described thus: qHTS for differential inhibitors of proliferation of Plasmodium falciparum line 7G8 (AID 1815).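 Note: parasite growth measured after three days of incubation; plate controls were vehicle wells for no effect and reference inhibitor wells for full effect.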
Test [5] is described as follows: qHTS for differential inhibitors of proliferation of Plasmodium falciparum line GB4 (AID 1816).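 Note: parasite growth measured after 72 h incubation; 0% = vehicle DMSO and -100% = reference inhibitor.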 The conditions noted are these: Potency: Plasmodium falciparum GB4 proliferation inhibition.
A short description of test [6]: qHTS for differential inhibitors of proliferation of Plasmodium falciparum line 3D7 (AID 1876).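 Note: parasite growth measured after three days of culture; 0% = vehicle wells and -100% = reference inhibitor wells.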
The nature of test [7]: qHTS for differential inhibitors of proliferation of Plasmodium falciparum line D10 (AID 1877).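 Note: parasites grown with compound for 72 h before DNA staining; plate controls were vehicle wells for no effect and reference inhibitor wells for full effect.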
Test [8] in a line: qHTS for differential inhibitors of proliferation of Plasmodium falciparum line W2 (AID 1883).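 Note: parasites grown with compound for 72 h before lysis and staining; 0% = vehicle wells and -100% = control inhibitor wells.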 Conditions: Potency: Plasmodium falciparum W2 proliferation inhibition.
The nature of test [9]: qHTS for differential inhibitors of proliferation of Plasmodium falciparum line HB3 (AID 1886).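 Note: parasites grown with compound for 72 h before SYBR Green readout; plate controls were vehicle for no effect and reference inhibitor for full effect.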 The conditions noted are these: Potency: Plasmodium falciparum HB3 proliferation inhibition.
The target in test [10] is ATP-dependent DNA helicase Q1 (Homo sapiens) (UniProt P46063). As to the kind of experiment: qHTS Validation Assay for Inhibitors of RecQ-Like Dna Helicase 1 (RECQ1) (AID 2353).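 Note: plate controls were DMSO vehicle for no effect and enzyme-free control for full effect.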 Put shortly:
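50 nM RECQ1T1 preincubated 15 min with compound in Tris pH 8.0 buffer with MgCl2, DTT, Tween-20 and 2.5 ug/ml poly(dI-dC); started with 200 nM TAMRA/BHQ-2 forked duplex and 2 mM ATP. Unwinding read as fluorescence (525/598 nm), two reads 2 h apart.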

Test [11] in a line: Validation screen for small molecules that induce DNA re-replication in MCF 10A normal breast cells (AID 463097). Note: 0% is about no effect; nearly all actives have a fitted effect of over 60% in size. Put shortly: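 Image-based qHTS: normal breast cells are incubated with compound for 48 hr, stained with Hoechst, and scanned for total nuclear fluorescence. Compounds raising the fraction of nuclei with elevated DNA content count as re-replication inducers.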
Test [12] in a line: Quantitative high throughput screen for delayed death inhibitors of the malarial parasite plastid, 96 hour incubation (AID 488745). Note: series mostly up to about 29 µM; % is set by controls: 0 for no effect and ±100 for the full control effect; nearly all actives have a fitted effect of over 70% in size. Put shortly:
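Luciferase-expressing P. falciparum in erythrocytes (2% hematocrit, 0.1% parasitemia) incubated with compound for 96 h at 37 C, 5% CO2, in RPMI 1640 with 0.5% Albumax. Growth inhibition read as decreased luminescence.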

Test [13] in a line: Quantitative high throughput screen for delayed death inhibitors of the malarial parasite plastid, 48 hour incubation (AID 488752). Note: % is set by controls: 0 for no effect and ±100 for the full control effect; nearly all actives have a fitted effect of over 65% in size. Put shortly: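 Erythrocytes infected with firefly luciferase-expressing P. falciparum (2% hematocrit, 0.1% parasitemia) cultured with compound for 48 h at 37 C, 5% CO2, in RPMI 1640/0.5% Albumax. Growth inhibition read as loss of luminescence.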

Test [14] concerns the target M-phase phosphoprotein 8 (Homo sapiens) (UniProt Q99549). Kind of test: qHTS Validation Assay for Inhibitors for MPP8 Chromodomain Interactions with Methylated Histone Tails (AID 488949).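 Note: 50 nM MPP8 with 50 nM peptide preformed then compounds added for 30 min; AlphaScreen signal from MPP8 chromodomain bound to biotinylated H3K9me3 peptide; top concentration of the series differs between compounds; % is set by controls: 0 for no effect and ±100 for the full control effect; nearly all actives have a fitted effect of over 55% in size.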 In short, it runs like this: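 50 nM MPP8 + 50 nM b-H3K9me3 peptide, PBS pH 7.4/0.01% Tween-20, 30 min RT; + cpd 30 min RT; + AlphaScreen donor/Ni-chelate acceptor beads 10 ug/mL final, 30 min dark; luminescence read.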

Test [15] addresses Transient receptor potential cation channel subfamily V member 1 (Homo sapiens) (UniProt Q8NER1). As to the kind of experiment: HTS Assay for Compounds that Act as Enhancers of the Vanilloid Receptor 1 (AID 488979). Note: 0% is about no effect. Put shortly:
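TRPV1 cells loaded with Fluo-8 calcium dye; compound added and Ca2+ signal (ex 480/em 520 nm) followed 3 min, then capsaicin at EC20 added and read 2 more min to detect enhancement.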

Test [16] concerns the target Thyrotropin receptor (Homo sapiens) (UniProt P16473). Kind of test: qHTS Assay for Antagonists of the Thyroid Stimulating Hormone Receptor (AID 488980). Note: series mostly up to about 58 µM; 0% is about no effect. Put shortly: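 Readout is cAMP by HTRF competition between cellular cAMP and cAMP-d2 for a cryptate-labelled antibody. Antagonism was assessed in TSHR-transfected HEK293 cells stimulated with 4 nM TSH (EC80, final) in the presence of RO 20-1724.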

Test [17] addresses Thyrotropin-releasing hormone receptor (Homo sapiens) (UniProt P34981). As to the kind of experiment: qHTS for Small Molecule Agonists and Allosteric Enhancers of Human TRH Receptor: Validation Screen for Agonists (AID 493127;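 active = calcium activation more than 3 SD above the typical response in the agonist read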; note: 0% is about no effect). The conditions noted are these: TRH receptor agonist cell assay; at 2 µM; hits give high values. In short, it runs like this: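 TRHR cells loaded with fluo-8 calcium dye; FDSS kinetic fluorescence (Ex 480/Em 530) read at 1 s/cycle after 23 nL compound addition. Agonist-mode calcium response recorded before the 10 nM TRH (EC20) addition.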

Test [18] has as its target Galactokinase (Homo sapiens) (UniProt P51570). Kind of test: qHTS Validation Assay for Inhibitors of Human Galactokinase (GALK) (AID 493189). Note: 0% is about no effect. In short, it runs like this: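 5 nM GALK / 100 uM galactose / 35 uM ATP, 20 mM HEPES pH8.0, 5 mM MgCl2, 60 mM NaCl, 1 mM DTT, 0.01% BSA (final). RT 1 h; Kinase-Glo Plus luminescence.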
Test [19] can be described thus: Validation screen for small molecules that induce DNA re-replication in SW480 colon adenocarcinoma cells (AID 504364). Note: 0% is about no effect. Put shortly: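 SW480 cells (250/well) exposed 48 h at 37 C, 5% CO2, then Hoechst-stained 40 min. Nuclear DNA content imaged by fluorescence scanning (405 nm excitation, 500-530 nm emission); re-replication scored as increased nuclei with elevated intensity.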

The nature of test [20]: qHTS Assay for Modulators of Human Peripheral Myelin Protein 22 (PMP22) Expression/Activity (AID 1967; active = well fitted curve in the direction sought with a large enough effect in the signal ratio; the % refers to the signal ratio;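 note: 0% = untreated cells and 100% end not stated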). In short, it runs like this:
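Luminescence ratio of Pmp22 promoter-driven green luciferase to EF-alpha-driven red luciferase, in engineered mouse MSC80 Schwann cells, served as read-out. Compounds were incubated 24h; untreated cells defined 0% Activity; curves were classified by r2, magnitude and activity.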

The target in test [21] is Ferritin light chain (Equus caballus) (UniProt P02791). Kind of test: qHTS Validation Assay for Identification of Novel General Anesthetics (AID 2323). Note: series mostly up to about 77 µM; % is set by controls: 0 for no effect and ±100 for the full control effect. Put shortly: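 Fluorescence at 535 nm (excitation 380 nm) reported loss of 1-AMA binding to horse-spleen apoferritin (10 uM) in PBS with 50% saturated 1-aminoanthracene, after 10 min room-temperature incubation with compound; values from Hill fits of normalized response.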

The target of test [22] is Calcium and integrin-binding protein 1 (Homo sapiens) (UniProt Q99828). As to the kind of experiment: Primary qHTS for Identification of Calcium Integrin Binding Protein 1 (CIB1) Competitor (AID 1508620).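 Note: GST tagged CIB1 binding a fluorescein labelled alphaIIb integrin peptide tracer; top concentration of the series differs between compounds; % is set by controls: 0 for no effect and ±100 for the full control effect.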 In short, it runs like this:
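Fluorescence polarization competition: GST-tagged CIB1 (1 uM final) preincubated with compound 15 min at room temperature, then FITC-labelled alphaIIb peptide (100 nM final) added. After 15 min at room temperature, polarization read at Ex 480/Em 540.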

For test [23] the target is unchanged. As to the kind of experiment: Confirmatory qHTS for Identification of Calcium Integrin Binding Protein 1 (CIB1) Competitor (AID 1508617). Note: nearly all actives have a fitted effect of over 65% in size. Note: potency is the fitted concentration of half-maximal effect. In short, it runs like this: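 Binding competition between test compounds and fluorescent alphaIIb peptide for 1 uM CIB1-GST is monitored by FP at 480/540 nm. Final compound range is up to 114 uM; unlabeled peptide serves as reference competitor.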

The nature of test [24]: qHTS for Inhibitors of Ubiquitin-specific Protease USP2a Using CHOP2 as the Reporter: K633 Counterscreen (AID 652168). Note: series mostly up to about 57 µM; % of control where 0% means no effect. In short, it runs like this: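 Cell-free interference counterscreen without USP2a: compounds pinned into enzyme-free buffer (20 mM Tris pH 8, 2 mM beta-mercaptoethanol, 0.05% Chaps), then DiUb K48-4IQF substrate added (100 nM stock); fluorescence read kinetically, Ex 525/Em 598.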

The nature of test [25]: qHTS for Inhibitors of Ubiquitin-specific Protease USP2a Using CHOP2 as the Reporter: Cytotox Assay (AID 652170).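 Note: series mostly up to about 46 µM; plate controls were DMSO-treated cells for no effect and wells without cells for full effect; nearly all actives have a fitted effect of over 70% in size.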 Put shortly: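 HCT116 human colon cancer cells, 600 per well in DMEM with 10% FBS, exposed to compounds for 72 hr at 37 deg C. ATP measured by CellTiter-Glo luminescence, normalized to DMSO cells and no-cell background.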
Test [26] concerns the target Ubiquitin carboxyl-terminal hydrolase 2 (Homo sapiens) (UniProt O75604). Kind of test: qHTS for Inhibitors of Ubiquitin-specific Protease USP2a Using CHOP2 as the Reporter: K484 Substrate (AID 652173).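 Note: cleavage of internally quenched K48 di-ubiquitin substrate measured as rising fluorescence over time; nearly all actives have a fitted effect of over 70% in size.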 In short, it runs like this: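 USP2 (dispensed at 5 nM) was pinned with compounds, then DiUb K48 internally quenched fluorescent substrate (dispensed at 100 nM) was added. The buffer was 20 mM Tris pH 8, 2 mM beta-mercaptoethanol and 0.05% CHAPS. Cleavage was read kinetically as rising fluorescence, Ex 525/Em 598.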

Each structure is given as a SMILES string. A number with no mark means an inactive call. Inconclusive results are not listed. Activity calls are given as the source filed them. Unless noted, calls come from the whole dose curve; as a rule, active = well fitted curve in the direction sought with a large enough effect; inconclusive = small, poorly fitted or top-dose-only effect, or another doubt; inactive = no such curve, though single readings can be large; an effect the other way counts as inactive or inconclusive.

Sequence of Calcium and integrin-binding protein 1 (Homo sapiens) (Q99828 whole entry, looked up): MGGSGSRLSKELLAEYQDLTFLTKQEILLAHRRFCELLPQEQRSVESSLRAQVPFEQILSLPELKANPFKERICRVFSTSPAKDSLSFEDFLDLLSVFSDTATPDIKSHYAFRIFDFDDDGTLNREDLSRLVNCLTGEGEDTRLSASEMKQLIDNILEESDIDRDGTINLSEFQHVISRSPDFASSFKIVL
Sequence of Thyrotropin-releasing hormone receptor (Homo sapiens) (P34981 whole entry, looked up): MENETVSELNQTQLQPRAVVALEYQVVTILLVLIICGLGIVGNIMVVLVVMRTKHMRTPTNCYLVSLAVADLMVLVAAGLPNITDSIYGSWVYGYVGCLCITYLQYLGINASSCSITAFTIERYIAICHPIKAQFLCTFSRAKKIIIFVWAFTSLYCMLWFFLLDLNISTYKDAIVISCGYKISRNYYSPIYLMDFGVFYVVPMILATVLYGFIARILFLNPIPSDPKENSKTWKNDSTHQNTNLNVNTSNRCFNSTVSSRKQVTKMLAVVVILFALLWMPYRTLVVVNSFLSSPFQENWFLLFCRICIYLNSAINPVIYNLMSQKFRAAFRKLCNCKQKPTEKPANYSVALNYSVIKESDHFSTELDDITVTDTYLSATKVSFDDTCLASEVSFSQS
Sequence of DNA repair nuclease/redox regulator APEX1 (Homo sapiens) (P27695 whole entry, looked up): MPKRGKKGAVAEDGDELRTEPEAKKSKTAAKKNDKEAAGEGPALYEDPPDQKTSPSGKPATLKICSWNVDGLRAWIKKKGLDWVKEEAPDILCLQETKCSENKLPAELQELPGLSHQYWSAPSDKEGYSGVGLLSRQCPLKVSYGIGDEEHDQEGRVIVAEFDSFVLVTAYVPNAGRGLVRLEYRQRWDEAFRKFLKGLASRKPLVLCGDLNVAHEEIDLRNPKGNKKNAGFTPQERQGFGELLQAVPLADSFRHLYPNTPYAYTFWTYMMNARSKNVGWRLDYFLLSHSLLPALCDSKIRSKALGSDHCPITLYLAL
Sequence of Galactokinase (Homo sapiens) (P51570 whole entry, looked up): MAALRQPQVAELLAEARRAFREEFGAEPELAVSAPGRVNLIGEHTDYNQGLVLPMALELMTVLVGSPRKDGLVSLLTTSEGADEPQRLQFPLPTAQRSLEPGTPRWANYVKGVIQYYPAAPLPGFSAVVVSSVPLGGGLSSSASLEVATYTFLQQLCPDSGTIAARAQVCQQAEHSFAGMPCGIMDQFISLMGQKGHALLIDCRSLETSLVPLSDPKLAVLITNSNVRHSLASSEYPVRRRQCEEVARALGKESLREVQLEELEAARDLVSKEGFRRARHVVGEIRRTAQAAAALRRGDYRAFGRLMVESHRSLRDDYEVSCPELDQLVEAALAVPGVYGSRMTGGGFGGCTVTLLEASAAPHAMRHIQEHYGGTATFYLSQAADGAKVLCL
Sequence of ATP-dependent DNA helicase Q1 (Homo sapiens) (P46063 whole entry, looked up): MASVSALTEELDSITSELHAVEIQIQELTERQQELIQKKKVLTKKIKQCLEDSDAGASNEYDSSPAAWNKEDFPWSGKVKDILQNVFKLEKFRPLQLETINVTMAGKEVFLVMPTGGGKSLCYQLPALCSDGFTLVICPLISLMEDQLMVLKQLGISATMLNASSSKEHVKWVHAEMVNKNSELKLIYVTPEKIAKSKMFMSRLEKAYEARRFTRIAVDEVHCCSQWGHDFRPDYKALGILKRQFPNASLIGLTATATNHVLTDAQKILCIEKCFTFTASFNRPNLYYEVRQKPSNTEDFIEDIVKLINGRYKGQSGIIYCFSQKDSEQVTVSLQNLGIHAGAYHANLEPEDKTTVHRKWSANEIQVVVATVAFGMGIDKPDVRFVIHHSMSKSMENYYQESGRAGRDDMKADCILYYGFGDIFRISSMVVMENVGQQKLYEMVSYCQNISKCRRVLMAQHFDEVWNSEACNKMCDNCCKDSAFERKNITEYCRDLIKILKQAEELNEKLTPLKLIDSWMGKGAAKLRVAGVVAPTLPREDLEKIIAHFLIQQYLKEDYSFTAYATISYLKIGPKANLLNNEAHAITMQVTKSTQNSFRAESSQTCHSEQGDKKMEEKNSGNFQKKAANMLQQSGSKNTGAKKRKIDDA
Sequence of Thyrotropin receptor (Homo sapiens) (P16473 whole entry, looked up): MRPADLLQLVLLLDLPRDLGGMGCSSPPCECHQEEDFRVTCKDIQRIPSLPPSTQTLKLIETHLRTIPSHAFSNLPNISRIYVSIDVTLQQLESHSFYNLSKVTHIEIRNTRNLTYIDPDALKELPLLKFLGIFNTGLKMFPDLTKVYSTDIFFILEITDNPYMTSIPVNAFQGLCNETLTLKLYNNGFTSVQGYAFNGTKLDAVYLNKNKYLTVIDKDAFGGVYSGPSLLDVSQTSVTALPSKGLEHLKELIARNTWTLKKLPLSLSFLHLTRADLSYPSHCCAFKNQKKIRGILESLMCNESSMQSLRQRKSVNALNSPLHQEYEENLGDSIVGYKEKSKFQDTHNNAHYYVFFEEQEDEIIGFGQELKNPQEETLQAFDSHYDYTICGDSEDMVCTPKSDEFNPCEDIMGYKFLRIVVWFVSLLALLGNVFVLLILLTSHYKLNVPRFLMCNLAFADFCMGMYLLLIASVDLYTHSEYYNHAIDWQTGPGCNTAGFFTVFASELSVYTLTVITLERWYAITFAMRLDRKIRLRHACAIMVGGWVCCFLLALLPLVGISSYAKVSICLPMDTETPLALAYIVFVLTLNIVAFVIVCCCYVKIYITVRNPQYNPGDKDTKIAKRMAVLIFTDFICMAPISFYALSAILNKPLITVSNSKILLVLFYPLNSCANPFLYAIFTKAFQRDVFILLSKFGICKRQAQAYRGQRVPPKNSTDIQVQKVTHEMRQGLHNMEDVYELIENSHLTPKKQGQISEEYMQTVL
Sequence of Transient receptor potential cation channel subfamily V member 1 (Homo sapiens) (Q8NER1 whole entry, looked up): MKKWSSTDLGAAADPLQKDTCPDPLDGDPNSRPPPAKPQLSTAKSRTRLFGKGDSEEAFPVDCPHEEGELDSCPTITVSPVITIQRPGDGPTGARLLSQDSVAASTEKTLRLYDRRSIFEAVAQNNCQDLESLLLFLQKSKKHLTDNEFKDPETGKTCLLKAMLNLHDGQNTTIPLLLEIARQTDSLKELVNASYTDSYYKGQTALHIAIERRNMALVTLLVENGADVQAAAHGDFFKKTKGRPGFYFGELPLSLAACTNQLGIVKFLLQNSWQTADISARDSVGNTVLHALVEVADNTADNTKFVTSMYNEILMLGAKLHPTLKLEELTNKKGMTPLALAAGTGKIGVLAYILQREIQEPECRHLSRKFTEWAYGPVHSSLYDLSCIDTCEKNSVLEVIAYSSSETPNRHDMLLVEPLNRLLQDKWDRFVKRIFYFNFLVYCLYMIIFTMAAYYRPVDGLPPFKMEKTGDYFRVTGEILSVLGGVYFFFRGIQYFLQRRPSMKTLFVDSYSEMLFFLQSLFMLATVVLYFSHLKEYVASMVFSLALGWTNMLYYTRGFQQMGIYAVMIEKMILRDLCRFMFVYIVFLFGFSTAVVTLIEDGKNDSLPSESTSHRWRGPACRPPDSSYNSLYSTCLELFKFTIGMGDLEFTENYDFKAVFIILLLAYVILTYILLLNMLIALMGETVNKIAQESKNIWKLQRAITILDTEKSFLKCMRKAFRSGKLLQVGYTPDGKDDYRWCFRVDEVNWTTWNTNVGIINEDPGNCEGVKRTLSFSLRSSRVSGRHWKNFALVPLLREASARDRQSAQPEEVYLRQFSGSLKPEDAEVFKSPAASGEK
Sequence of Ubiquitin carboxyl-terminal hydrolase 2 (Homo sapiens) (O75604 whole entry, looked up): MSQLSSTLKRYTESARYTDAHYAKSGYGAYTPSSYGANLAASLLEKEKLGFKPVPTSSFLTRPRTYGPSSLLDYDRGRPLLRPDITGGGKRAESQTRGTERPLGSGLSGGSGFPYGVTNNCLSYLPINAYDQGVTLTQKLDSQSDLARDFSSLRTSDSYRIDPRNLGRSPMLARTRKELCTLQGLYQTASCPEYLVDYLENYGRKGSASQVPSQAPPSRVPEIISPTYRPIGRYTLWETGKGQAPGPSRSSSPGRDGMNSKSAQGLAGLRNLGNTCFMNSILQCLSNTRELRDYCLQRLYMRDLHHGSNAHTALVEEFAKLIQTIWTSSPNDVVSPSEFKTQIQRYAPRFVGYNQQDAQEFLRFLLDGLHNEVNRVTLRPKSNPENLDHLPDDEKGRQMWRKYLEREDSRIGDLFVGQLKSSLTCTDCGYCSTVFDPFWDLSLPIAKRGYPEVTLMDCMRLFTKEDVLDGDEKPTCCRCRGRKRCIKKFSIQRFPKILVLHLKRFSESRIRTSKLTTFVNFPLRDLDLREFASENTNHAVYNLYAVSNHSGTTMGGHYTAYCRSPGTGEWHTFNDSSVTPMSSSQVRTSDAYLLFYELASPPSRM
Sequence of Ferritin light chain (Equus caballus) (P02791 2-175 limits assumed): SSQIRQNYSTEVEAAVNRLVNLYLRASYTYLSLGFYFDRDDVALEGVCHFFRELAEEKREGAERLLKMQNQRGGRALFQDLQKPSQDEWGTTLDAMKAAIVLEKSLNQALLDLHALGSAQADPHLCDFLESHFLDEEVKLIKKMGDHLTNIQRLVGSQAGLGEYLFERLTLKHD

Regarding `CC(O)[C@@H](O)[C@H]1CNc2nc(N)[nH]c(=O)c2N1` (stereo partly drawn), the compound was classed as inactive in [1], in test [11], in test [15], in test [16], in [18] and in test [19]. Also, the Potency result in test [2], in test [3], in test [4], in [5], in [6] and in [7] was “inactive” throughout. In addition, the Potency entry in [8], in test [9], in test [10], in [12], in test [13] and in [14] was “inactive” in each case. The activation in test [17] is 0.0625%.
Take `CSc1nc(N)c2ncn([C@@H]3O[C@H](COP(=O)(O)OP(=O)(O)O)[C@H](O)[C@H]3O)c2n1`: the outcome in test [1], in test [20], in test [21], in test [11], in test [15] and in test [16] was inactive. The compound was called inactive in test [18] and in test [19]. Besides, the Potency entry in test [2], in [3], in [4], in test [5], in [6] and in test [7] was “inactive” throughout. Further, the Potency result in test [8], in test [9], in test [10], in test [12] and in [13] was “inactive” each time. The activation in test [17] is 17.3%.
On to `CC(=O)Nc1ccc(-c2csc(N3CCC(C(N)=O)CC3)n2)cc1`, for which the Potency entry in [22] was “inactive”.
As for `CC1(C)N=C(Nc2nc3ccccc3o2)NC2=C1C(=O)CCC2`, in test [23], the Potency entry was “inactive”.
On to `CC(C)Oc1ccc(-c2ccc(=O)n(CC(=O)NCCc3ccccc3)n2)cc1`, for which the Potency result in [22] is “inactive”.
As for `N#Cc1ccc(N[S+](=O)([O-])c2ccc(Nc3nc(-c4ccccc4)cs3)cc2)cc1`, the outcome in [24] was inactive. In addition, the Potency entry in test [25] and in [26] was “inactive” each time. Besides, the Potency in [23] is 44.7 µM (active).
As to `O=[S+]([O-])(Nc1nccs1)c1ccc(NCc2cc(Cl)cc(Br)c2O)cc1`, in test [23], the Potency entry was “inactive”.
Consider `COc1ccc(-c2nnc3n2N=C(c2ccc(OC)c(OC)c2)CS3)cc1`, for which the Potency result in [22] was “inactive”.
